Assay outcomes (PubChem)
Only some compounds are listed: those with a hit (about 6.5% of all), similar ones and a draw of the others.
Autofluor 339: intrinsic fluorescence of library compounds, ex339/em460 – biochemical, MLSMR library, data from DPM-DC assay, artefact control, profiling panel; actives 5.5% (n = 65,000); AID 709; fluorescence fold increase at 10 µM; compound autofluorescence, ex339/em460 nm, NADH buffer; stronger effect = higher value; 1 = no-compound wells, NADH background;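 active = at 10 µM, mean starting fluorescence two-fold or more over control wells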;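 note: signal is the first read of a kinetic run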
Spn MK inh: inhibitors of Streptococcus pneumoniae mevalonate kinase. actives 0.48% (n = 65,000). purified MK, PK/LDH-coupled NADH absorbance 340 nm. inhibition, % at 10 µM. AID 555;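 active = ranked among the strongest by inhibition in the single 10 µM screen, a fixed top-ranked set picked for dose follow-up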
PMK inhibit: blocks S. pneumoniae phosphomevalonate kinase; purified PMK, PK/LDH-coupled NADH absorbance 340 nm; inhibition, % at 10 µM; actives 0.49% (n = 65,000); AID 539;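 active = top-ranked compounds by inhibition in the single 10 µM screen, taking a fixed number of the strongest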
Spn DPM-DC inh: blocks S. pneumoniae diphosphomevalonate decarboxylase | purified DPM-DC, PK/LDH coupled NADH fluorescence | calls only at 10 µM | actives 0.49% (n = 65,000) | AID 556;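 active = the 320 compounds with the highest percent inhibition in the single-dose primary screen, excluding strongly autofluorescent ones, cut at about 32% in these data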;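 note: kinetic rate of NADH fluorescence loss reporting ADP formed by the decarboxylase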
NADH coupling: inhibitors of enzymes used to reach an NAD/NADH endpoint | coupled PK/LDH NADH assays, four targets | IC50, µM (doses to about 10 µM) | actives 0.02% (n = 65,000) | AID 774;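 active = single-dose screening hits from any of four coupled enzyme assays that gave an IC50 when retested across doses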;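 note: the DPM-DC format reads NADH fluorescence rather than 340 nm absorbance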
A340 absorber: absorbance at 340 nm; fold change at 10 µM; compound absorbance at 340 nm, fold over control; 65,000 tested, under 10 active;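 active = at 10 µM dose, initial 340 nm absorbance at least 2 fold that of control wells; inactive = change under 2 fold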;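 note: initial absorbance extrapolated from kinetic A340 decline of NADH oxidation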
Numbers stand for hits; – = inactive; · = no result given; + = active, no number.

SMILES	Autofluor 339	Spn MK inh	PMK inhibit	Spn DPM-DC inh	NADH coupling	A340 absorber
O=C(OCc1cc(Cl)ccc1OC(F)F)c1cc(S(=O)(=O)O)ccc1O	2.1	–	–	·	–	–
COc1ccc(C(=O)Nc2ccc(S(=O)(=O)N3CCCCC3)cc2)cc1OC	–	–	–	–	–	–
COCCOC(=O)c1cc(C(=O)c2cc(F)ccc2O)coc1=N	2.4	–	–	–	–	–
Cc1nn(-c2ccccc2)c(Cl)c1C(=O)Nc1nnc(C2CCCC2)s1	–	–	–	–	–	–
CC(=O)c1ccc(OCC(O)CN(C)Cc2cccs2)cc1 (stereo not drawn)	–	–	–	–	–	–
CCN(CC)c1ccc(-c2nn3c(-c4ccccc4OC)nnc3s2)cc1	3.6	–	–	·	–	–
COc1ccc(-c2nc(N3CCCC3)nc3nn4c(C)cc(C)nc4c23)cc1	2.2	–	–	–	–	–
CC(C)c1ccc2oc(-c3ccc(N)cc3)nc2c1	2.1	–	–	·	–	–
Nc1cc(C(F)(F)F)ccc1C(=O)O	2.1	–	–	·	–	–
COc1ccc(-c2c3c(=O)n(C)c(=O)n(C)c3cn2-c2cc(OC)ccc2OC)cc1	3.7	–	–	·	–	–
c1csc(-c2nc3ccccc3[nH]2)c1	3.6	–	–	·	–	–
Cc1c(O)ccc2c3c(c(=O)oc12)CCC(C)C3 (stereo not drawn)	3.67	–	–	·	–	–
COc1ccc2c(c1)CCc1c(C(=O)Nc3cc(C)n(Cc4ccc(Cl)cc4)n3)noc1-2	3.7	–	–	–	–	–
COC(=O)CC1C(=O)NCCN1C(=O)Nc1ccccc1 (stereo not drawn)	–	–	–	–	–	–
COc1cccc(CC(NC(C)=O)C(=O)NC2CCN(c3nc(C)cc(C)c3C#N)CC2)c1OC (stereo not drawn)	3	–	–	–	–	–
COC(=O)C(Cc1cnc[nH]1)NC(=O)C1CCC(=O)N1 (stereo not drawn)	–	–	–	–	–	–
CCc1nn(C(C)C(=O)NCCc2ccc(OC)c(OC)c2)c(=O)c2cc3occc3n12 (stereo not drawn)	–	–	26	–	–	–
CCC1(C)Cc2nc3sc(C(=O)O)c(N)c3cc2CO1 (stereo not drawn)	–	–	–	–	–	–
CCOC(=O)c1oc2ccccc2c1NC(=O)c1ccc(S(=O)(=O)N2CCCC2)cc1	2.5	–	–	–	–	–
CCN(CC)CCOc1cc2c(nn1)Oc1ccccc1N2C	3.81	–	–	·	–	–
O=C(O)C(c1ccccc1)N1CCCC1 (stereo not drawn)	–	–	–	–	–	–
CC(C)(C)c1ccc(-c2conc2N)cc1	–	–	–	–	–	–
CCN(CC)c1ccc(-n2cc3c(=O)n(C)c(=O)n(C)c3c2)cc1	3.7	–	–	·	–	–
O=C(O)c1cc(Cl)c2ccccc2c1O	3.8	–	–	·	–	–
COC(=O)c1cccc(NC(=O)c2nn(C)c(=O)c3ccccc23)c1	–	–	–	–	–	–
SMILES	Autofluor 339	Spn MK inh	PMK inhibit	Spn DPM-DC inh	NADH coupling	A340 absorber
CCOc1ccc(C2C=C(c3ccccc3)Nc3ncnn32)cc1 (stereo not drawn)	2.36	–	–	·	–	–
O=S1(=O)NC2CCCCCN2c2ccc(F)cc21 (stereo not drawn)	3.64	–	–	–	–	–
CCCCCOC(=O)c1cc(=O)[nH]c2ccccc12	2	–	–	–	–	–
CCCCN(C)Cc1c(C)[nH]c2ccc(OCC)cc2c1=O	2.1	–	–	·	–	–
Cn1c(=O)n(Cc2ccccc2)c(=O)c2c1nc(NCC1CCCO1)n2Cc1ccccc1 (stereo not drawn)	–	–	–	–	–	–
CCCc1cc(C(=O)Nc2cc(OC)c(Cl)cc2OC)no1	–	–	–	–	–	–
CCC(C)(C)n1nnnc1CN(Cc1ccc(Cl)cc1)Cc1ccco1	–	–	–	–	–	–
O=C(NCC1CCCO1)C1CC(=O)N(C2CCCCCC2)C1 (stereo not drawn)	–	–	27.0	–	–	–
O=C1c2oc3ccccc3c(=O)c2C(c2ccc(Br)cc2)N1c1ncccn1 (stereo not drawn)	–	–	–	–	–	–
O=C(O)c1cccc(N2CCCC2)c1	5	–	–	·	–	–
O=C(c1ccc2c(c1)OCCCO2)c1cccs1	–	–	–	–	–	–
CCOC(=O)c1cccc(NC(=O)CN2C(=O)C3C4C=CC(C4)C3C2=O)c1 (stereo not drawn)	–	–	–	–	–	–
COc1ccc(C(=O)NCc2cn3c(C)csc3n2)cc1OC	–	–	–	+	–	–
COc1ccccc1-c1nnc(NC(=O)c2ccc(S(=O)(=O)N(C)C)cc2)o1	–	–	–	–	–	–
CSc1ccc2[nH]c(=O)cc(C)c2c1	3.75	–	–	·	–	–
O=S(=O)(c1cccc(-c2cn3cccnc3n2)c1)N1CCCCCC1	3.6	–	–	·	–	–
CN(Cc1ccccc1)Cc1c(F)cccc1F	–	52.0	–	–	–	–
c1ccc2c(c1)NC1(CCCC1)n1c-2nc2ccccc21	4.95	–	–	·	–	–
CSc1nc(-c2ccccc2O)nc(-c2ccccc2O)n1	–	–	–	–	–	–
COc1ccc(N(CC(=O)N2CCc3ccccc3C2)S(=O)(=O)c2c(C)nn(C)c2C)cc1	–	–	–	–	–	–
O=C1NC(c2ccccc2Cl)Nc2ccccc21 (stereo not drawn)	5	–	–	·	–	–
Cc1ccc(-c2nc3cc(N)ccc3o2)c(C)c1	4	–	–	·	–	–
CC(C)N(C(=O)Nc1ccc2nccnc2c1)C(C)C	2.2	–	–	·	–	–
O=c1oc(-c2ccccc2)nc2c1cnn2-c1ccccc1	–	–	–	–	–	–
O=C(CN1C(=O)C2CC=CCC2C1=O)Nc1nc2ccccc2[nH]1 (stereo not drawn)	–	–	–	–	–	–
SMILES	Autofluor 339	Spn MK inh	PMK inhibit	Spn DPM-DC inh	NADH coupling	A340 absorber
COc1cc(OC)c(C2CC(=O)N3CN(c4ccc(C)cc4)CSC3=C2C#N)cc1OC (stereo not drawn)	–	41	–	–	–	–
COCCCn1cnc2oc3nc4ccccc4nc3c2c1=O	3.2	–	–	–	–	–
COCCCn1c(CCC(=O)O)ccc1-c1cccs1	3.95	–	–	·	–	–
COc1cc2c(cc1OC)CN(S(=O)(=O)c1ccc3c(c1)OCCO3)CC2	–	–	–	–	–	–
COC(=O)C1=C(C)OC(N)=C(C#N)C1c1ccccc1F (stereo not drawn)	–	–	–	–	–	–
Cc1ccc2[nH]c(=S)cc(C)c2c1	–	–	–	–	–	–
CCOC(=O)c1[nH]c2ccc(OC)cc2c1NC(=O)OC	3.6	–	–	·	–	–
